In PubChem BioAssay (EPA / NIEHS):
Records with an inconclusive call do not appear. The source made the active and inactive calls. The calls were made as follows, unless noted: active = hit-call score of the fitted dose curve at least 0.9, where 1 is the maximum; inconclusive = response in the unintended direction; inactive = score below 0.9.

How the values were obtained:
[1] = ATG_TAL_CIS: Attagene CIS-FACTORIAL HepG2 Assay for human TAL Basal Promoter (AID 2282966; active = hit-call score of the fitted dose curve at least 0.9, where 1 is the maximum; inactive = score below 0.9;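 also: background control endpoint measuring basal TAL promoter reporter mRNA not a specific factor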); conditions: HepG2 Attagene cis-factorial TAL promoter reporter; actives raise or lower the signal
Method in brief: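 Human hepatoma HepG2 cells, transfected with promoter-regulated reporter units, were treated 24 h. Reporter transcript levels, measured through RT-PCR and capillary electrophoresis, were fitted for gain or loss relative to DMSO.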

[2] = ATG_TGFb_CIS: Attagene CIS-FACTORIAL HepG2 Assay for human Transforming Growth Factor (TGF) (AID 2282967; active = hit-call score of the fitted dose curve at least 0.9, where 1 is the maximum; inactive = score below 0.9); conditions: HepG2 Attagene CIS TGFb reporter, mRNA transcription; actives raise or lower the signal
Method in brief: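 Multiplexed cis-reporter HepG2 system, 24 h treatment; mRNA induction read by fluorescence after RT-PCR and CE; DMSO negative control, bidirectional curve fitting.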

[3] = ATG_VDRE_CIS: Attagene CIS-FACTORIAL HepG2 Assay for human Vitamin D Receptor Element (VDRE) (AID 2282968; active = hit-call score of the fitted dose curve at least 0.9, where 1 is the maximum; inactive = score below 0.9); conditions: HepG2 VDRE cis-reporter transcription, actives raise or lower the signal
Method in brief: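 Transfected HepG2 reporter cells, chemical treatment 24 h. RNA isolated, cDNA amplified with reporter-specific primers, products analysed by capillary electrophoresis. Endpoint fitted in both directions versus DMSO.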

[4] = biological target: X-box-binding protein 1 (Homo sapiens) (UniProt P17861); experiment: ATG_Xbp1_CIS: Attagene CIS-FACTORIAL HepG2 Assay for human X-box Binding Protein 1 (XBP1) (AID 2282972; active = hit-call score of the fitted dose curve at least 0.9, where 1 is the maximum; inactive = score below 0.9); conditions: HepG2 XBP1 cis-element reporter, Attagene multiplex; actives raise or lower the signal
Method in brief: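 Multiplexed cis-reporter readout in transfected HepG2 liver cells. Exposure lasted 24 hours. Activity in either direction was fitted against DMSO as negative control and baseline.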

[5] = ATG_GAL4_TRANS: Attagene TRANS-FACTORIAL HepG2 Assay for GAL4 (Internal Marker) (AID 2282976); conditions: HepG2 Attagene TRANS GAL4 internal marker reporter
Method in brief: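 Liver HepG2 line bearing multiplexed GAL4-UAS reporter constructs; 24 h chemical treatment. Transcripts were quantified as fluorescent fragments on capillary electrophoresis after RT-PCR and HpaI cut, with activity fitted upward from DMSO.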

[6] = biological target: Glucocorticoid receptor (Homo sapiens) (UniProt P04150); experiment: ATG_GR_TRANS: Attagene TRANS-FACTORIAL HepG2 Assay for human Glucocorticoid Receptor (GR) (AID 2282978); conditions: HepG2 Attagene TRANS GR reporter, mRNA transcription;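 also: activators score as hits since higher reporter transcript over DMSO is fitted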
Method in brief: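 Readout is reporter transcript from a chimeric GR-Gal4 acting on GAL4-UAS in transfected human HepG2 liver cells after 24 h exposure, quantified by RT-PCR and capillary electrophoresis. Activation fitted upward against DMSO.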

[7] = biological target: Bile acid receptor (Homo sapiens) (UniProt Q96RI1); experiment: ATG_FXR_TRANS: Attagene TRANS-FACTORIAL HepG2 Assay for Farnesoid X Receptor (FXR) (AID 2282979); conditions: HepG2 Attagene TRANS FXR-GAL4 reporter transcription;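 also: hits raise reporter mRNA above DMSO so AC50 marks FXR activation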
Method in brief: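 After 24 h chemical treatment of transfected HepG2 cells, GAL4-UAS reporter transcripts driven by an exogenous FXR-GAL4 fusion were measured by RT-PCR and capillary electrophoresis. Increases over DMSO were fitted.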

[8] = biological target: Oxysterols receptor LXR-alpha (Homo sapiens) (UniProt Q13133); experiment: ATG_LXRa_TRANS: Attagene TRANS-FACTORIAL HepG2 Assay for human Liver X Receptor alpha (LXRa) (AID 2282980); conditions: HepG2 Attagene TRANS reporter, LXRa transactivation
Method in brief: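 In this multiplexed TRANS system, compounds act on HepG2 cells carrying GAL4-UAS reporter units and a receptor-GAL4 fusion for 24 h. Induced reporter RNA is amplified, fluorescently labelled and sized by capillary electrophoresis, with DMSO as baseline.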

[9] = biological target: Oxysterols receptor LXR-beta (Homo sapiens) (UniProt P55055); experiment: ATG_LXRb_TRANS: Attagene TRANS-FACTORIAL HepG2 Assay for human Liver X Receptor beta (LXRb) (AID 2282981); conditions: HepG2 Attagene TRANS GAL4-LXRb reporter, mRNA
Method in brief: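 Liver-derived HepG2 cells transfected with Gal4-responsive reporters were dosed for 24 h. Activation was scored as rise in reporter mRNA, by RT-PCR and capillary electrophoresis, above DMSO baseline.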

[10] = ATG_M_06_TRANS: Attagene TRANS-FACTORIAL HepG2 Assay for M06 Transcription Factor (Internal Marker) (AID 2282983); conditions: HepG2 Attagene TRANS M06 internal marker reporter
Method in brief: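 Multi-reporter-transfected HepG2, 24 h treatment; reporter transcripts quantified via RT-PCR, primer-extension labelling and CE. DMSO-normalized gain-of-signal fit.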

[11] = ATG_M_32_TRANS: Attagene TRANS-FACTORIAL HepG2 Assay for M32 Transcription Factor (Internal Marker) (AID 2282984); conditions: HepG2 Attagene TRANS M32 internal marker reporter
Method in brief: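 Fluorescence-detected mRNA induction, HepG2 liver cells, 24 h after dosing. Multiple GAL4-UAS reporter units introduced by transient transfection; background-control endpoint analysed for gain of signal against DMSO.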

[12] = biological target: Nuclear receptor subfamily 4 group A member 2 (Homo sapiens) (UniProt P43354); experiment: ATG_NURR1_TRANS: Attagene TRANS-FACTORIAL HepG2 Assay for human Nuclear Receptor Related Protein 1 (NURR1) (AID 2282985); conditions: HepG2 Attagene TRANS reporter, mRNA readout
Method in brief: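 Chimeric NR-Gal4 proteins were expressed in human HepG2 cells bearing GAL4-UAS reporter units, and induced reporter mRNA was quantified 24 h post-dosing by RT-PCR and capillary electrophoresis.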

[13] = biological target: Transcriptional activator Myb (Homo sapiens) (UniProt P10242); experiment: ATG_Myb_CIS: Attagene CIS-FACTORIAL HepG2 Assay for human Myeloblastosis (Myb) Proto-Oncogene Transcription Factor (AID 2282986; active = hit-call score of the fitted dose curve at least 0.9, where 1 is the maximum; inactive = score below 0.9); conditions: HepG2 Attagene CIS-FACTORIAL Myb reporter transcription; actives raise or lower the signal
Method in brief: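 Reporter mRNA is quantified by RT-PCR and capillary electrophoresis 24 h after dosing HepG2 cells transfected with cis-regulated reporter units, which track endogenous transcription factor activity. Gain and loss of signal are fitted versus DMSO baseline.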

[14] = biological target: Nuclear respiratory factor 1 (Homo sapiens) (UniProt Q16656); experiment: ATG_NRF1_CIS: Attagene CIS-FACTORIAL HepG2 Assay for human Nuclear Respiratory Factor 1 (NRF1) Orphan Gene (AID 2282987; active = hit-call score of the fitted dose curve at least 0.9, where 1 is the maximum; inactive = score below 0.9); conditions: HepG2 NRF1 cis-element reporter, Attagene multiplex; actives raise or lower the signal
Method in brief: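 Endogenous NRF1-driven reporter transcription in transfected HepG2 cells after 24 h treatment. Readout: RT-PCR products, 6-FAM labelled and resolved by capillary electrophoresis; changes fitted both directions relative to DMSO.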

[15] = ATG_M_19_TRANS: Attagene TRANS-FACTORIAL HepG2 Assay for M19 Transcription Factor (Internal Marker) (AID 2282974); conditions: HepG2 Attagene TRANS-FACTORIAL M19 internal marker reporter
Method in brief: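 Background-control readout: after 24 h chemical exposure of transfected HepG2 carrying GAL4-driven reporter units, RNA was reverse-transcribed, amplified, fluorescently labeled and sized by capillary electrophoresis; gain-of-signal fit against DMSO.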

[16] = biological target: Hepatocyte nuclear factor 4-alpha (Homo sapiens) (UniProt P41235); experiment: ATG_HNF4a_TRANS: Attagene TRANS-FACTORIAL HepG2 Assay for human Hepatocyte Nuclear Factor 4 alpha (HNF4a) (AID 2282982); conditions: HepG2 HNF4a transactivation reporter, mRNA readout
Method in brief: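 Using HepG2 liver cells transfected with GAL4-UAS reporter units, chemical-induced mRNA increases were assessed after 24 hours. Fluorescent RT-PCR fragments were separated by capillary electrophoresis and compared with DMSO negative controls.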

Chain of Hepatocyte nuclear factor 4-alpha (Homo sapiens) (P41235 whole entry, looked up, the tested form may be a part): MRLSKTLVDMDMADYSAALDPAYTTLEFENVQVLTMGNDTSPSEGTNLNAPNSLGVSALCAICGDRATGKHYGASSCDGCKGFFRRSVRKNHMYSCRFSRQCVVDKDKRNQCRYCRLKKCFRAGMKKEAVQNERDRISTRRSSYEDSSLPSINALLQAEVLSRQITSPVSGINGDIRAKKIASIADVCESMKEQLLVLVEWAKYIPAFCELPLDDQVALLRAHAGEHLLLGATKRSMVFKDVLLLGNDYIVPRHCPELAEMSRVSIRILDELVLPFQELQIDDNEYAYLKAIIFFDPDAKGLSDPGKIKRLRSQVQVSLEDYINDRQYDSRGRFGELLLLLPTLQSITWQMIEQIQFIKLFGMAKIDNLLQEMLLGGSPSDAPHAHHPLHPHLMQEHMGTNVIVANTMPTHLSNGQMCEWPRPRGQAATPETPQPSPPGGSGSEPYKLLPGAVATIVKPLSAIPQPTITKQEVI
Chain of Bile acid receptor (Homo sapiens) (Q96RI1 whole entry, looked up, the tested form may be a part): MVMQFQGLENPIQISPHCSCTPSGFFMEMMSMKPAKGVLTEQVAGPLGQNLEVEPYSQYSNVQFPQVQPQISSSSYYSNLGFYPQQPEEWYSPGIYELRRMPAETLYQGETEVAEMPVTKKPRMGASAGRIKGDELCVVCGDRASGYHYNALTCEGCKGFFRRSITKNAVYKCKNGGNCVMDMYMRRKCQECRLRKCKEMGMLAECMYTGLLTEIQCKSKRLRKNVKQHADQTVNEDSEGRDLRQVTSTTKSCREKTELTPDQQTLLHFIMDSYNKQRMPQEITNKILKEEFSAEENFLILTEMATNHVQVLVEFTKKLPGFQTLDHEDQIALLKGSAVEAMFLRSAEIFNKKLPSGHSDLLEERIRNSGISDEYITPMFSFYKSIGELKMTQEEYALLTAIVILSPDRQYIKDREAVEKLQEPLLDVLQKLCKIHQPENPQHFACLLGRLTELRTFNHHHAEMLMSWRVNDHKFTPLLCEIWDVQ
Chain of Glucocorticoid receptor (Homo sapiens) (P04150 whole entry, looked up, the tested form may be a part): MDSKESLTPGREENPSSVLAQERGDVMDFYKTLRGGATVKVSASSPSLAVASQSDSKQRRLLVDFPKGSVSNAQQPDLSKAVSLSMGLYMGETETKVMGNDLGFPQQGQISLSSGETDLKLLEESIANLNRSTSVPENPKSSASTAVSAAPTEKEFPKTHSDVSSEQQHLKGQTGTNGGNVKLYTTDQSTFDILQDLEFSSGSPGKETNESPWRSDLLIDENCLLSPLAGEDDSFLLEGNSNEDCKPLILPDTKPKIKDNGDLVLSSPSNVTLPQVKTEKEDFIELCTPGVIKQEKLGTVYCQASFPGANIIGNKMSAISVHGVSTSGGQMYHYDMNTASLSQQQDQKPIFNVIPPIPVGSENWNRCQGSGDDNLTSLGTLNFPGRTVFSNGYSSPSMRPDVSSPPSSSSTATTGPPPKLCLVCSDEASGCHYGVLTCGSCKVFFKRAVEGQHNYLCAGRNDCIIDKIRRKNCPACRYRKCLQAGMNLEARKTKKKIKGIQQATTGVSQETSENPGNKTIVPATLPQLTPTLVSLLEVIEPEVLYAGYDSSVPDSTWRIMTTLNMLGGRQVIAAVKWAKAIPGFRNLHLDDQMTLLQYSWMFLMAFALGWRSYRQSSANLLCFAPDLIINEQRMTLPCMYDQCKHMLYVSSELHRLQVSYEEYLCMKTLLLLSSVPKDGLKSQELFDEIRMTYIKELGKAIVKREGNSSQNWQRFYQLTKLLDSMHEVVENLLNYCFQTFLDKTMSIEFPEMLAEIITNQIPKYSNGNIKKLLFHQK
Chain of X-box-binding protein 1 (Homo sapiens) (P17861 whole entry, looked up): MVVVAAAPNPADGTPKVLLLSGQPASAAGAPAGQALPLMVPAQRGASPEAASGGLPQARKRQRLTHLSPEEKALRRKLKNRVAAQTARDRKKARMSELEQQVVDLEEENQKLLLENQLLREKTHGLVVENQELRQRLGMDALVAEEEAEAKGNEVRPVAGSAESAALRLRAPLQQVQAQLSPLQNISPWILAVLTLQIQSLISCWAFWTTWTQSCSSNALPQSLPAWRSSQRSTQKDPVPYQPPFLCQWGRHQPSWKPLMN
Chain of Nuclear respiratory factor 1 (Homo sapiens) (Q16656 whole entry, looked up): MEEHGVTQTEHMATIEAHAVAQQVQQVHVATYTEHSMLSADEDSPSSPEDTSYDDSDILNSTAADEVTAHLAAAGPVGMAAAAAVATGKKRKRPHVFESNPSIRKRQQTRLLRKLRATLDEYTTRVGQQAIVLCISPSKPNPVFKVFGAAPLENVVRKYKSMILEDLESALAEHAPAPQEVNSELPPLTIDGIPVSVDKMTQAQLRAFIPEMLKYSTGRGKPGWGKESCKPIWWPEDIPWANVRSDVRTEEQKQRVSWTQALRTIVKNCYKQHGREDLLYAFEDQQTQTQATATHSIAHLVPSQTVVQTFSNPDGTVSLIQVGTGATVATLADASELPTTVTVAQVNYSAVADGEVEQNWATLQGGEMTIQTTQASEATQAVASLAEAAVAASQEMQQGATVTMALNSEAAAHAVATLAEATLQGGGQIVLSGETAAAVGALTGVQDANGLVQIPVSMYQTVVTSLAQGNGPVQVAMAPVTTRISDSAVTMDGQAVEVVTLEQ
Chain of Oxysterols receptor LXR-beta (Homo sapiens) (P55055 whole entry, looked up, the tested form may be a part): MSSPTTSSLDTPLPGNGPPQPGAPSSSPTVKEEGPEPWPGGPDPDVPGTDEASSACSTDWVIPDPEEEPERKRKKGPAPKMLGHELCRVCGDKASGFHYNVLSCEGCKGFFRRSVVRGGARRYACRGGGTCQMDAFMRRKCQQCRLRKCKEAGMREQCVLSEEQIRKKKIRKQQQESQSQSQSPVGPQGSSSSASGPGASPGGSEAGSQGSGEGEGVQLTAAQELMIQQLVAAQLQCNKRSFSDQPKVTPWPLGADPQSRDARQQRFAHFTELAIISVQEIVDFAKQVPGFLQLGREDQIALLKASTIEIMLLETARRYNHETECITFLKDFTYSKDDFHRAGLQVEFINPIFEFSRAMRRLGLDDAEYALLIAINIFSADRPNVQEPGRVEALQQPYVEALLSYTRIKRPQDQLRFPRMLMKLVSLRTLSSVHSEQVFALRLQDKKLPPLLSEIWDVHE
Chain of Nuclear receptor subfamily 4 group A member 2 (Homo sapiens) (P43354 whole entry, looked up, the tested form may be a part): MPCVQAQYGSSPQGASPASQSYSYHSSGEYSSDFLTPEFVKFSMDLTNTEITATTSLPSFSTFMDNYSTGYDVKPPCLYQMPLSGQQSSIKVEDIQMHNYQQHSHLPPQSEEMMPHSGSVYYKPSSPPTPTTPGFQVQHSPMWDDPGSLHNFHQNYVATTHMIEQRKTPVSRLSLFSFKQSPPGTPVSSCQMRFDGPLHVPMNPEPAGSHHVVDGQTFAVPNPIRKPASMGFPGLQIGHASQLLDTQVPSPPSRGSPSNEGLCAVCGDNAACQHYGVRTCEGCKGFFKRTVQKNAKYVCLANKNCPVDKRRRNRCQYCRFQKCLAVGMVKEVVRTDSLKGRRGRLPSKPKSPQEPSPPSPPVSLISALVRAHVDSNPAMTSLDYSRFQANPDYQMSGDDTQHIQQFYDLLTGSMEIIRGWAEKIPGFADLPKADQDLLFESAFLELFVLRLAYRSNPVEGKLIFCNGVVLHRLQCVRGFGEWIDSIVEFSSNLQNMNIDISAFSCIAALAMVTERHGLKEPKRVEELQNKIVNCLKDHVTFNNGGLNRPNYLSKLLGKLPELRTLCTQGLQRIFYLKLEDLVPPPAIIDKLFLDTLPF
Chain of Transcriptional activator Myb (Homo sapiens) (P10242 whole entry, looked up): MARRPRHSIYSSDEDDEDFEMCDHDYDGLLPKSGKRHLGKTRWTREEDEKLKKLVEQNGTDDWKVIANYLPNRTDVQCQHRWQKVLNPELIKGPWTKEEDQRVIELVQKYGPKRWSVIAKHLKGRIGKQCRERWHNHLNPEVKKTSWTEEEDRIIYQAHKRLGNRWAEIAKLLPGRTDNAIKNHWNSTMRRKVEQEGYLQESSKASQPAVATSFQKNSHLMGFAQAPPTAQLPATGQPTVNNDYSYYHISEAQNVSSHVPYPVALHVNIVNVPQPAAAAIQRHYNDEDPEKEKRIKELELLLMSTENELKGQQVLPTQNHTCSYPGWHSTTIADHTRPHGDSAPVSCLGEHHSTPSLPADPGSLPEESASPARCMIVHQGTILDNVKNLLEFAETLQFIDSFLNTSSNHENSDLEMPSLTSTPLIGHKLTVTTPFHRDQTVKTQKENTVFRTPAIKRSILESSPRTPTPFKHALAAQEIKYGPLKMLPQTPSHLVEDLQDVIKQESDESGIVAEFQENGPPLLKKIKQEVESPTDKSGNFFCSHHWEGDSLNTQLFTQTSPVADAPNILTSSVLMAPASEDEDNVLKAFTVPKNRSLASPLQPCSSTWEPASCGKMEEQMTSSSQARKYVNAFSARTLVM
Chain of Oxysterols receptor LXR-alpha (Homo sapiens) (Q13133 whole entry, looked up, the tested form may be a part): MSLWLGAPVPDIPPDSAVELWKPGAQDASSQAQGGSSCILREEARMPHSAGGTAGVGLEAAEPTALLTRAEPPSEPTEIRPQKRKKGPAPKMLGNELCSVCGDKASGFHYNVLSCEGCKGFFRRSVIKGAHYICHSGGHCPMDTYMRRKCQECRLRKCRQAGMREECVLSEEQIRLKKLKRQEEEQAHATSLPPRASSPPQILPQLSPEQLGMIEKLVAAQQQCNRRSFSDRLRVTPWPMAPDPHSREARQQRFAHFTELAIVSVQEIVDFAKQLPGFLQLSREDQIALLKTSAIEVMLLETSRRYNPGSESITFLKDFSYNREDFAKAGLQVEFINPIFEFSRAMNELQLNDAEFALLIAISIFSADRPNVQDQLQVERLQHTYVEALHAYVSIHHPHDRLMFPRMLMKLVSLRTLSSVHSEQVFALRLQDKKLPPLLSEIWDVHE

SMILES | outcome [1] | outcome [2] | outcome [3] | outcome [4] | outcome [5] | outcome [6] | outcome [7] | outcome [8] | outcome [9] | outcome [10] | outcome [11] | outcome [12] | outcome [13] | outcome [14] | outcome [15] | outcome [16] | AC50 [6]
C=CC(C)(O)CCC=C(C)C (stereo unspecified) | inactive | inactive | inactive | inactive | inactive | inactive | inactive | inactive | inactive | inactive | inactive | inactive | inactive | inactive | – | – | –
C[C@H](CCC(=O)NCC(=O)O)[C@H]1CC[C@H]2[C@@H]3[C@H](O)C[C@@H]4C[C@H](O)CC[C@]4(C)[C@H]3C[C@H](O)[C@]12C | inactive | inactive | inactive | inactive | – | inactive | – | – | inactive | – | – | inactive | inactive | inactive | inactive | inactive | –
Cc1ncc[nH]1 | inactive | inactive | inactive | inactive | – | inactive | inactive | inactive | inactive | inactive | inactive | – | inactive | inactive | inactive | inactive | –
CCc1ccc(O)cc1 | inactive | inactive | inactive | inactive | inactive | inactive | – | – | – | inactive | inactive | inactive | inactive | – | inactive | inactive | –
C=C(C)C(=O)OCCOCCOCCOCCOC(=O)C(=C)C | inactive | inactive | inactive | inactive | inactive | – | – | – | – | inactive | – | – | inactive | inactive | inactive | inactive | –
CC1(C)O[C@@H]2C[C@H]3[C@@H]4CCC5=CC(=O)C=C[C@]5(C)[C@@]4(F)[C@@H](O)C[C@]3(C)[C@]2(C(=O)CO)O1 | inactive | inactive | inactive | inactive | – | – | inactive | inactive | inactive | – | inactive | inactive | inactive | inactive | inactive | – | 488 nM (active)
CC(C)Nc1nc(N)nc(Cl)n1 | inactive | inactive | inactive | inactive | – | inactive | – | – | – | inactive | – | inactive | inactive | inactive | inactive | inactive | –
CCCC(C)C(O)CC (stereo unspecified) | inactive | inactive | inactive | inactive | inactive | inactive | – | inactive | inactive | – | – | inactive | inactive | inactive | inactive | – | –
CC(C)c1ccccc1O | inactive | inactive | inactive | inactive | – | – | – | inactive | – | inactive | – | – | inactive | inactive | inactive | – | –
CCCCCC(C)=O | inactive | inactive | inactive | inactive | inactive | inactive | – | inactive | – | inactive | inactive | – | inactive | inactive | inactive | – | –
CCC(=O)OCCOc1ccccc1 | inactive | inactive | inactive | inactive | inactive | – | – | inactive | inactive | inactive | inactive | inactive | inactive | inactive | inactive | – | –
